Hits are enriched below; roughly 4.9% of the tested compounds scored in any of these assays.
tim10-1 inh – growth inhibitors of tim10-1 mutant yeast, primary screen, luminescence, uHTS; AID 463190, 2010; 330,000 tested, 2.2% active; inhibition, % at 20 µM; S. cerevisiae tim10-1 ts strain growth, BacTiter-Glo, 24 h;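 active = inhibition of at least 40%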;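 also: mutant grown at 25 °C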
SKKanGAS inh – S. pyogenes SKKanGAS growth inhibitors in kanamycin, primary screen, streptokinase expression inhibitor project, SKKanGAS strain, BacTiter-Glo luminescence; 6 h; inhibition, % at 7.5 µM; 300,000 tested, 1.3% active; AID 1662, 2009;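 active = mean replicate score, as percent of positive control median, at least 50; inconclusive = mean below 50 but one replicate at or above 50; inactive = mean and every replicate below 50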;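 also: strain carries kanamycin resistance gene driven by streptokinase promoter and grows in 40 µg/ml kanamycin; loss of luminescence reflects streptokinase promoter inhibition or plain growth inhibition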
NLRP3 yeast inh – NALP3 inflammasome inhibitors in reconstituted yeast, primary screen, luminescence, uHTS. Yeast reconstituted NLRP3/ASC/caspase-1, beta-gal luminescence, 24 h. inhibition, % at 10 µM. 330,000 tested, 0.39% active. AID 2825, 2010;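 active = inhibition of 50% or more; inactive = inhibition below 50%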
tim23-1 inh – growth inhibitors of tim23-1 mutant yeast, primary screen, luminescence, uHTS | S. cerevisiae tim23-1 growth, BacTiter-Glo luminescence, 24 h | inhibition, % at 20 µM | 330,000 tested, 1.3% active | AID 463212, 2010;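 active = growth inhibition of the mutant yeast at or above 50%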;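 also: temperature-sensitive mutant grown at 25 °C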
TIM10 inh – growth inhibitors of isogenic TIM10 control yeast, primary screen, counter-screen for tim10-1 yeast inhibitor project, luminescence, uHTS | 330,000 tested, 1.4% active | inhibition, % at 10 µM | S. cerevisiae TIM10 strain growth, BacTiter-Glo luminescence, 24 h | AID 463195, 2010;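 active = inhibition of 40% or more at the single tested concentration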;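 also: wild-type TIM10 isogenic control strain grown at permissive 25 °C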
NALP1 yeast inh – NALP1 inflammasome inhibitors in reconstituted yeast, colorimetric, S. cerevisiae, triplicate retest. inhibition, % at 10 µM. S. cerevisiae NALP1/ASC/caspase-1 growth, X-gal OD620, 72 h. 280,000 tested, 0.61% active; in the data active = inhibition mostly above about 24%, no sharp cut-off; inactive = mostly below about 32%
tim10-1 confirm – growth inhibitors of tim10-1 mutant yeast, confirmation, single concentration, luminescence, S. cerevisiae | shares compounds with tim10-1 inh | S. cerevisiae tim10-1 ts strain growth, BacTiter-Glo, 24 h | inhibition, % at 20 µM | AID 463213, 2010 | 7,400 tested, 56% active;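 active = inhibition of yeast growth at or above a set limit in either of two repeat tests at 20 µM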;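 also: tim10-1 mutant grown at permissive 25 °C to find synthetic lethal compounds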
TIM10 conf – growth inhibitors of wild-type TIM10 yeast, confirmation, counter-screen for tim10-1 synthetic lethality project, single concentration, luminescence, S. cerevisiae; S. cerevisiae tim10 strain growth, BacTiter-Glo luminescence, 24 h; inhibition, % at 10 µM; AID 463215, 2010; shares compounds with TIM10 inh; 4,600 tested, 63% active;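 active = inhibition of yeast growth at or above a set limit in either of two replicates at 10 µM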; also: this counterscreen used the strain with wild-type TIM10
Hits are given with their value; n = inactive; u = inconclusive; x = not tested or not shown.

SMILES	tim10-1 inh	SKKanGAS inh	NLRP3 yeast inh	tim23-1 inh	TIM10 inh	NALP1 yeast inh	tim10-1 confirm	TIM10 conf
Clc1cc(-c2ccccc2)nc(-c2ccccc2)n1	n	n	n	n	n	x	x	x
CC1(C)C(=O)C2(CCCCC2)C(=O)OC1c1ccc(O)cc1 (stereo not given)	46	n	n	n	44	n	38	42
O=C(/C=C/c1c[nH]c2ccccc12)c1ccccc1	45	n	n	n	53	n	37	n
O=C(NCc1cccnc1)C(=O)Nc1nc(C23CC4CC(CC(C4)C2)C3)cs1	n	n	n	n	n	x	x	x
COc1ccc(Nc2nc(-c3ccc4c(c3)NC(=O)CO4)cs2)cc1	n	n	n	n	46.2	n	30.7	46.3
CC1CCCC(NC(=O)Nc2cccs2)C1C (stereo not given)	55.5	n	n	n	56.3	n	65.2	52.5
Cc1cc(Br)ccc1NC(=O)CN1C(=O)C2C3CC(c4ccccc4)C(C3)C2C1=O (stereo not given)	41	n	n	n	56	n	34	32
CCOC(=O)c1ccc(N2C(=O)CC(SCC(=O)Nc3ccc(S(N)(=O)=O)cc3)C2=O)cc1 (stereo not given)	51	n	n	n	41	n	45	47
C[C@]12CCC(=O)CC1CCC1C2CC[C@@]2(C)C1CC[C@@]21CCO1 (stereo not given in full)	n	n	n	n	n	n	x	x
Cc1ccc(-c2csc3nc[nH]c(=O)c23)c(C)c1	n	n	n	n	n	n	x	x
CCn1c(-c2ccccc2O)n[nH]c1=S	n	n	n	n	n	n	x	x
CC(C)c1ccc(NC(=S)NCc2cccs2)cc1	56	n	n	n	45	n	36	42
Cc1cc(N2CCC(C(=O)Nc3ccc(F)cc3)CC2)nc(-c2ccccc2)n1	49.3	n	n	n	43.1	n	n	n
COc1cc(S(=O)(=O)N2CCOCC2)ccc1NC(=O)COC(=O)c1ccc(Cl)nc1	n	x	n	n	n	x	x	x
Cc1nc(C)c(-c2csc(Nc3cccc(O)c3)n2)s1	44	n	n	n	48	n	n	31
Cc1ccc(C(=O)ON=C2CCN(c3ccc([N+](=O)[O-])cc3)CC2)cc1	52.5	n	n	n	60.6	n	48.8	62.8
COc1ccccc1C/C(N)=N/OC(=O)COc1cccc(C)c1	43.0	n	n	n	51.1	n	n	n
Cc1ccc(N2CCN(S(=O)(=O)c3nnc(NC(=O)c4ccco4)s3)CC2)cc1	n	n	n	n	n	n	x	x
CN(C)S(=O)(=O)c1cccc(C(=O)Nc2cc(Cl)cc(Cl)c2)c1	51	n	n	n	42	n	n	n
Cc1ccc(-n2ncc3c2CCCC3NC(=O)CCn2ccnc2C)cc1C (stereo not given)	n	n	n	n	n	n	x	x
COc1ccc(C(=O)Cn2c(C(=O)/C=C/c3ccccc3)nc3ccccc32)cc1	49	n	n	n	41	n	44	36
CC(=O)OCCCNc1cc(Sc2nc3ccccc3s2)c2nonc2c1[N+](=O)[O-]	91	91	n	n	85	n	91	n
CN(C)c1ccc(C2Nc3cccc4cccc(c34)N2)cc1	57	n	n	n	66	39	58	67
O=C(Oc1ccc(/C=N/O)cc1)c1ccccc1	n	n	n	n	n	n	x	x
Cc1ccnc(N=Cc2c(O)ccc3oc4c(c23)CCCC4)c1	x	x	x	x	x	n	x	x
SMILES	tim10-1 inh	SKKanGAS inh	NLRP3 yeast inh	tim23-1 inh	TIM10 inh	NALP1 yeast inh	tim10-1 confirm	TIM10 conf
O=C(O)Cn1cc(/C=C/[N+](=O)[O-])c2ccccc21	n	n	n	n	n	n	x	x
CCCCn1c(N)c(N(CC)C(=O)C2CCC2)c(=O)[nH]c1=O	n	x	n	n	n	x	x	x
O=[N+]([O-])c1ccc(C2=NN(CCO)C(=Nc3ccc(OC(F)(F)F)cc3)SC2)cc1	45	n	n	n	45	n	n	32
O=S(=O)(c1ccc2[nH]c3c(c2c1)CCCC3)N1CCCCC1	40.1	n	n	n	41.3	n	n	34.5
Cc1ccc(C(=O)NNC(=O)c2cc(C)nc3ccccc23)cc1	n	x	n	n	n	x	x	x
Cc1cccc(N2CCN(C(=O)c3nn(C)c4c3CS(=O)(=O)c3ccccc3-4)CC2C)c1 (stereo not given)	n	n	n	n	n	n	x	x
Cc1cc(C)cc(NC(=O)c2ccc([N+](=O)[O-])o2)c1	49	n	n	n	83	n	34	82
Cc1ccc(Oc2nnc(-c3ccccc3)c3ccccc23)cc1	51	n	n	n	41	n	41	50
CCOC(=O)N1CCN(S(=O)(=O)c2ccc3c(c2)CCN3C(=O)C2CCC2)CC1	56	n	n	n	47	n	53	n
O=C(C1CCC1)N1CCc2cc(S(=O)(=O)N3CCN(c4ccccn4)CC3)ccc21	69	n	n	n	56	n	69	n
O=C(Nc1cccc(S(=O)(=O)N2CCCCC2)c1)Nc1ccc(Cl)cc1Cl	44.3	n	n	n	45.6	x	n	39.0
COc1ccc(-c2cc(-c3cc(F)ccc3O)[nH]n2)cc1OC	n	n	n	n	n	n	n	x
O=S(=O)(c1ccccc1)c1ccc(NCc2ccco2)cc1	43	n	n	n	42	n	38	39
O=C(CN1C(=O)c2ccccc2C1=O)c1ccccc1	n	n	n	n	n	n	x	x
O=C(N/N=C/c1cc(Br)c(O)c(Br)c1O)c1cccnc1	n	n	n	n	n	n	x	x
Cc1ccc(OCC(=O)NNC(=O)C(C)Sc2ncnc3sc(C)c(C)c23)cc1 (stereo not given)	42	n	n	n	55	n	42	n
Cc1ccccc1-c1cc(C(=O)NCc2cccc(Br)c2)n(CC2CC(c3cccnc3)=NO2)n1 (stereo not given)	n	x	n	n	n	x	x	x
CN1CCN(c2ccccc2NC(=O)c2ccc(-c3ccccc3[N+](=O)[O-])o2)CC1	n	n	n	n	n	n	x	x
Cc1ccc(S(=O)(=O)NC(CC(C)C)C(=O)NCC(C)(C)N2CCOCC2)cc1 (stereo not given)	n	n	n	n	n	x	x	x
Cc1cc(C)c2c(=O)n(CC(=O)N3CCC(N4CCCCC4)CC3)sc2n1	n	n	n	n	n	n	x	x
FC(F)(F)c1cccc(NC(=S)NCC2COc3ccccc3O2)c1 (stereo not given)	65.6	n	n	n	48.2	n	56.1	56.5
